Source: ChEMBL document CHEMBL4513216, “Probing the Open Global Health Chemical Diversity Library for Multistage-Active Starting Points for Next-Generation Antimalarials” (ACS Infect Dis, 2020)
Among all 65,000 compounds or so, about 2,100 (3.2%) showed an effect of 50% or more. The median lay at about -52%. The entries come from a sample that favours strong results as a whole.

tested on: Plasmodium falciparum; test: Screen against P. falciparum Asexual Blood Stage (ABS), at 5uM; assay type: functional, Dd2; conditions: tested at 5 uM

Structure (SMILES)	INHIBITION
COCc1cncc2c1CCN(Cc1cccnc1)C2	-107%
O=C(C1CC=CC1)N1CCC2(CC1)OCCO2	-69.1%
Cc1ccccc1CNCC(O)c1ccc(OC(C)C)cc1 (centres undefined)	92.4%
CC(C)c1cc(N2CCCC3(CCN(C)C3)C2)ncn1 (centres undefined)	-28.1%
O=C(C[C@@H]1COC[C@H]2CN(CC3CC3)C[C@@H]12)NCc1cccnc1	-75.7%
CC(C)(C)n1cc(C2=CCN(CCc3ccccc3)CC2)cn1	68%
O=C(NCC1CCC2(CCNCC2)O1)C1CC1 (centres undefined)	47.7%
c1ccc(CN2C[C@@H]3OCCN(c4ncccn4)[C@@H]3C2)nc1	-56.2%
CCc1cc(CN(C)C(=O)CN2CC(c3ccccc3)CC2=O)on1 (centres undefined)	-13.6%
COc1ncccc1CN1C[C@@H]2CN(c3ncccn3)C[C@@H]2C1	5.48%
Cc1cc(CNc2nccc(N)n2)c2[nH]c(C)c(C)c2c1	79.5%
O=C1CSC(c2ccc3c(c2)OCO3)c2cnn(C3CCCCC3)c2N1 (centres undefined)	-33%
CC(C(=O)N1CCCC1)N1CCCN(C(=O)Oc2ccccc2)CC1 (centres undefined)	-54.8%
Cc1cc(N2CCC(O)(CN(C)C)C2)c2cc3c(cc2n1)OCO3 (centres undefined)	89.9%
Cc1n[nH]c2c1C(c1ccc(O)c(Cl)c1)SCC(=O)N2 (centres undefined)	-65.6%
CN(C)C(=O)CN1CC=C(c2cnn(Cc3ccccc3)c2)CC1	-52.4%
Cc1cccc(CO[C@@H]2C[C@H]3CN(c4ncccn4)CCN3C2)n1	-75.8%
c1ccc(CO[C@@H]2CN(Cc3cccnc3)[C@@H]3COC[C@@H]32)nc1	-165%
Fc1cnc(N2CCCC3(CCN(Cc4nccs4)C3)C2)nc1 (centres undefined)	25.5%
CC(=O)C1(c2ccccc2)CCN(C(=O)C2CNCCO2)CC1 (centres undefined)	-81.4%
Cc1ccc2c(n1)N(CC(C)C)CCN(S(C)(=O)=O)C2	-82.4%
Cc1cccc(CN2CC[C@@H]3[C@@H]2CCN3C(=O)Cc2ccsc2)n1	-115%
Cc1cc(CN2CC[C@H]3C[C@H](C)O[C@@H]3C2)no1	-86.2%
CCOCC(O)CN1CCN(C(=O)Cc2ccc(C)nc2)CC1 (centres undefined)	-7.76%
Cc1cccc(CN2CC[C@H]3C[C@@H](C)O[C@@H]3C2)n1	-46.7%
Cc1ccc(N2CCC3(CCCN3Cc3ccn(C)n3)CC2)nn1	-63.5%

Structure (SMILES)	INHIBITION
O=S(=O)(Cc1ccccc1Cl)NCCCN1CCCC1	79.2%
COc1ccc(C)cc1CN1CCC(c2cc3ncccc3cn2)CC1	78.2%
Cc1cnc(N2CCOC3(CCCN(C)C3)C2)nc1 (centres undefined)	14.9%
c1cc(CN2CCOCC3(CCNCC3)C2)ccn1	-114%
Cc1ccc(CNC(C)c2cc(F)ccc2N2CCN(C)CC2)o1 (centres undefined)	83.7%
CN(Cc1ccccn1)C1CCC[C@@H]2CN(CC3CC3)C[C@H]12 (some centres undefined)	69.5%
CCS(=O)(=O)N1CCc2c(COCCN(C)C)cncc2C1	-62.2%
Cc1ccc(CN2CC[C@H]3NC(=O)CC[C@@H]32)o1	-34.6%
CC(C)Cc1ncc2c(n1)CN(C(=O)c1ccc(CN3CCCC3)o1)C2	70.3%
CCn1cc(C2=CCN(CCCOc3ccccc3)CC2)cn1	82%
CN(C)C(=O)N1CCC2(C1)CN(c1cccnc1)C(=O)CN2C (centres undefined)	-35.4%
Cc1n[nH]c2c1C(c1ccc3c(c1)OCO3)SCC(=O)N2 (centres undefined)	-22%
CCOC(=O)[C@@H]1[C@@H](c2ccccc2)CN2CCN(C(=O)N(C)C)C[C@H]12	-64%
COc1cc(CNC(C)Cn2cccn2)cc(OC)c1 (centres undefined)	-72.2%
CCc1cccc2c(CC(=O)N(C)CCN(C)C)c(C)[nH]c12	18.4%
CCOC(=O)N1CCCC2(CCCNC2)C1 (centres undefined)	-33%
Cc1cc(CN2C[C@@H]3CN(C(=O)c4ccco4)CCO[C@@H]3C2)no1	-45%
COc1cccc(OC)c1CNC(Cc1ccsc1)c1ccc(C)cn1 (centres undefined)	92.5%
O=S(=O)(C1CC1)N1CCC2(CC1)CN(Cc1ccccn1)CCO2	-110%
O=C1[C@@H]2CN(Cc3ccccn3)C[C@H]2CCN1c1cncnc1	-99.9%
CN1CCC(N2CCN3C(=O)NC[C@H]3C2)CC1	-11%
COc1cc(OC)cc(C2SCC(=O)Nc3ccsc32)c1 (centres undefined)	-38.5%
Cc1ccc2c(c1)C(NC1CC1)CC21CCNCC1 (centres undefined)	83.2%
Cc1cc(C2CCCN(CC(=O)Nc3nc4c(s3)CCC4)C2)n[nH]1 (centres undefined)	86.9%
O=C(c1cc2ccccc2[nH]c1=O)N1CCC2(CCCNC2)C1 (centres undefined)	-49.9%
c1ccc(C2CCN(c3ncnc4c3CCNC4)CC2)cc1	74.4%

Structure (SMILES)	INHIBITION
O=C1CO[C@H]2CN(Cc3cccnc3)C[C@H]2N1	-119%
CN(C)Cc1cc(C2CCCCN2S(=O)(=O)c2cccc(Cl)c2)nn1C (centres undefined)	78.8%
CCOc1c(Cl)cc(Cl)cc1CNCCCn1ccnc1	75.9%
CC(C)NC(=O)c1ccc2c(c1)C1(CCN(C)CC1)C(=O)N2	-37.9%
Cn1cc(CN2CCC[C@]3(C[C@@H](Oc4ccccn4)CO3)C2)cn1	-29.6%
Fc1ccccc1CO[C@@H]1C[C@H]2CN(c3ncccn3)CCN2C1	-67.9%
COCCCN1CCCC12CCN(Cc1cccnc1OC)CC2	8.49%
COc1ccccc1CC(=O)N(CCN1CCOCC1)Cc1ccco1	-29.3%
CN1CCC(O)(CNCc2ccc(F)c(C(F)(F)F)c2)CC1	83.3%
Cc1nc(CN2CCO[C@H]3[C@@H](Oc4ccccn4)CC[C@@H]32)cs1	-47%
O=C(c1[nH]c2ccc(Cl)cc2c1Cl)N1CCC2(CC1)OCCO2	-37.1%
c1cncc(-c2ccc3c(c2)C2(CCNCC2)CC3)c1	71.1%
c1ccn2cc(CN3CCCC(c4ccn[nH]4)C3)nc2c1 (centres undefined)	89.1%
Cc1cccc(CN2C[C@@H]3OCCN(C)[C@@H]3C2)n1	-14.4%
CS(=O)(=O)N1CCO[C@@H]2CN(Cc3ccncc3)C[C@@H]2C1	-25.9%
O=C1N(Cc2ccccn2)C[C@H]2CN(C3CCC3)CCN12	-13.7%
Cc1noc(C)c1CN1C[C@@H]2OCCN(Cc3cnn(C)c3)[C@@H]2C1	-2.02%
Cc1nc2sccn2c1CN(CCCN(C)C)Cc1ccco1	86.2%
CCc1nc(-c2ccc(C(=O)N3CCC4(CC3)OCCO4)cc2)no1	-52.5%
Cc1cc(C)cc(CN2C[C@H]3COC[C@H](N4CCN(C)CC4)[C@H]3C2)c1	94.1%
CC(C)(C)n1ncc2c1NC(=O)CSC2c1ccsc1 (centres undefined)	-82.3%
Cc1ccc(CN(c2cc(C)nc3nc(C(F)(F)F)nn23)C2CC2)cc1	94%
CCN(Cc1cccnc1)CC1CCCO1 (centres undefined)	-162%
O=C1CC2(CCN(Cc3ccccn3)C2)CN1c1cccnc1 (centres undefined)	-14.1%
Cc1ccc(Cl)cc1N1CCC(CNC(=O)CCn2ccnc2)C1 (centres undefined)	84.2%
CN(C)CCN1CCN(Cc2cccs2)Cc2cccnc21	77.1%

Structure (SMILES)	INHIBITION
Cc1nn(C)c2nc(N3CCCCC3c3cccnc3)sc12 (centres undefined)	-114%
O=C(C1CCCCC1)N1CCC2(CC1)OCCO2	-149%
Cc1cc(CN2C[C@@H]3CN(C(=O)c4ccsc4)CCO[C@@H]3C2)no1	-12.1%
COCCN1C[C@@H]2[C@@H](OC)CCN(C(=O)Cc3ccccc3)[C@@H]2C1	-25%
c1cc(CO[C@@H]2CC[C@H]3[C@H]2OCCN3Cc2ccoc2)ccn1	-169%
CN1CCN(c2ccc(CO)cc2F)CC1	-62.7%
O=C1CSC(c2ccc(Cl)cc2Cl)c2c(n(C3CCOCC3)[nH]c2=O)N1 (centres undefined)	-37.1%
CCn1ccnc1CN1CCN(C(C)C)CC1C (centres undefined)	-35.9%
Cn1c(CCN2CCN(c3ccc(O)cc3)CC2)nc2ccccc21	-128%
CC[C@H]1CN2CC[C@H]1C[C@@H]2CNCc1cccc(C#N)c1	34.8%
COCC(=O)NC[C@H]1C[C@@H]2CCN1C[C@@H]2CN1CCc2ccccc21	27.2%
c1cnnc(N2CCCC2CNc2ncnc3sccc23)c1 (centres undefined)	82%
O=C(COc1ccccc1)N1C[C@@H](O)[C@H](N2CCCC2)C1	-15.5%
CC(=O)C1(c2ccccc2)CCN(C(=O)c2ccn3nnnc3c2)CC1	-138%
Cc1cccc(CN2CCN(C(=O)N(C)C)[C@@H]3CS(=O)(=O)C[C@@H]32)n1	-85.1%
Cc1cc(F)ccc1CN1CCC(O)(CN2CCCCC2)C1 (centres undefined)	78.8%
Cc1noc(C)c1CN1CCO[C@H]2CN(C3CCOCC3)C[C@H]21	3.95%
CC(C)C1CN(c2cccc(C#N)n2)CCCN1CC1CC1 (centres undefined)	84.3%
CCN1c2ccc(-c3cncn3CC(=O)NC(C)(C)C)cc2CC1C (centres undefined)	73.2%
Cc1cc(C)c(CNc2nc3ccccc3cc2CO)c(=O)[nH]1	21.9%
c1ccc(C(Cn2cnnc2)N2CCOCC2)nc1 (centres undefined)	-29.3%
Clc1ccccc1C1(c2ccnc(C3CC3)n2)CCNCC1	73.5%
Cc1ccc(CN2CC[C@@H]3[C@H]2CCC(=O)N3Cc2ccncc2)s1	-6.15%
Cc1noc(C)c1CN1C[C@@H]2CN(C(=O)c3cscn3)C[C@@H]2C1	-82.3%
Cc1cccc(CN2CCOCC3(CCN(C4CCOCC4)C3)C2)c1 (centres undefined)	78.6%
Oc1cccc2ccc(CN3CCC4(CCNCC4)C3)nc12	89.9%
